Hit rate of the full screen: of about 69,000 compounds, about 8,600 (12%) showed an effect of 50% or more. This is one part of a sample in which strong results are shown more often than they occur.
These molecules were tested on Plasmodium berghei (assay: Screen against P. berghei liver stage (PbLuc), transformed with Luciferase, at 10uM). Details: tested at 10 uM.
Type: functional, HepG2
`O=C1CCC(c2ccccc2)=NN1CN1CCCCCC1` was tested, and the INHIBITION was 25.3%.
In the case of `O=C(C1CCOC1)N1C[C@H]2CN(Cc3nccs3)C[C@H]2C1` (some centres undefined), the INHIBITION is reported as 17.1%.
`CCC1CCCN(Cc2nc(N)c3ccccc3n2)C1` (centres undefined) was tested, and the INHIBITION was 36.75%.
Work on `CN(C)CCN(C)C1CCN(C(C(=O)O)c2ccc(F)c(Cl)c2)CC1` (centres undefined) yielded an INHIBITION of 34.9%.
With `Cc1ccsc1C(=O)N1C[C@@H]2CN(Cc3ccoc3)CCO[C@@H]2C1` the INHIBITION was 2.27%.
`CN1CCc2ncc(CNC(=O)c3cccn3C)n2CC1` gave an INHIBITION of 20.9%.
`Cc1ccc(C(=O)N2CC[C@H]3[C@@H]2CCC(=O)N3c2cccnc2)o1` showed an INHIBITION of 23.1%.
For `Cc1nnc2n1CCN(CC(=O)N1CCc3ccccc3C1)C2`, the INHIBITION was 50.7%.
`NCC(=O)N1CCCC1c1nccnc1Nc1ncccn1` (centres undefined) showed an INHIBITION of 59%.
In the case of `CCc1cnc(N)nc1NCc1ccc(OC)c(OC)c1`, the INHIBITION is reported as 44%.
`COc1ccccc1C1(O)CCCN(C(=O)c2cnc(SC)nc2)C1` (centres undefined) was tested, and the INHIBITION was 36.9%.
For `Cc1nnn2c1COC(CNCc1ccncc1)C2` (centres undefined), the INHIBITION was 39.3%.
With `Cc1ccc(CCCC(=O)N2CCCC(CS(N)(=O)=O)C2)s1` (centres undefined) the INHIBITION was 9.79%.
In the case of `O=C(O)C1(Cc2cccc(-c3ccc(F)c(F)c3)c2)CCOCC1`, the INHIBITION is reported as 58.6%.
With `CC1CCCCN1C(=O)CCc1nnc(-c2ccccc2)o1` (centres undefined) the INHIBITION was 51.5%.
`CN1CCCc2cc(-c3cncn3CC(=O)NC(C)(C)C)ccc21` gave an INHIBITION of 18.3%.
`Cc1sc2ncnc(N3CCCC3Cn3cccn3)c2c1C` (centres undefined) gave an INHIBITION of -53%.
In the case of `CN(Cc1ccc(F)cc1)CC1(O)CCCN(CC(C)(C)C)C1=O` (centres undefined), the INHIBITION is reported as 28.5%.
In the case of `Cc1nc(-n2cnnc2)ccc1-c1cccc2c1CCNC2`, the INHIBITION is reported as 61.1%.
Molecule `CSc1ccccc1C(=O)N1C[C@@H]2CC[C@H]1CN(C(=O)N(C)C)C2` has an INHIBITION of 21.2%.
`COCC1CC2(CCN(CC3CC3)CC2)CN1Cc1ccccn1` (centres undefined) was tested, and the INHIBITION was 13.1%.
With `CN(C(=O)NCC1(CN2CCOCC2)CCCCC1)C1CC1` the INHIBITION was 0.0944%.
`O=C(NCCOc1ccc2c(c1)OCO2)N1CCCC(CO)C1` (centres undefined) gave an INHIBITION of -27.8%.
`COc1cc(C(=O)N(Cc2cnn(C)c2)C(C)C)ccc1C` showed an INHIBITION of 14.1%.
In the case of `CCOc1cccc(C(=O)NCCC(=O)NCc2ccncc2)c1`, the INHIBITION is reported as -5.78%.
With `COCC1CC2(CCN(C(C)=O)CC2)CN1Cc1csc(C)n1` (centres undefined) the INHIBITION was 79.6%.
For `CCn1c(C)cc(C(=O)N2CCC(NC(=O)c3cc(C)no3)CC2)c1C`, the INHIBITION was -7.36%.
`CN1C[C@@H](c2cccc(F)c2)[C@H]2[C@H]1CCCCCN2C(=O)C1CC1` showed an INHIBITION of 12.2535%.
`O=C(NCc1ccc(CO)cc1)C1CCOc2ccccc2C1` (centres undefined) gave an INHIBITION of 5.91%.
`CN(CCn1ccc2ccccc21)C(=O)Cc1n[nH]c(=O)[nH]1` showed an INHIBITION of 5.38%.
With `C[C@@H]1C[C@H](C(F)(F)F)n2nc(C3CCN(S(C)(=O)=O)CC3)cc2N1` the INHIBITION was 1.5%.
Molecule `CCn1ccnc1CN1CCCC1Cn1cc(C)cn1` (centres undefined) has an INHIBITION of -53.5%.
For `Cc1nn(C)c(Cl)c1C1CCCN1C(=O)c1cnccn1` (centres undefined), the INHIBITION was 25.1%.
For `CCc1ccc(CN2C[C@@H](C)C3(CCN(CC(=O)N(C)C)C3=O)C2)o1` (some centres undefined), the INHIBITION was 21.1%.
In the case of `C=c1occc1=C1NN=C2SC(C#N)C(N)=NN21` (centres undefined), the INHIBITION is reported as -14.8%.
With `Cc1cnn(C2CCCN(C(=O)c3ccc(OCC4CC4)nc3)C2)c1` (centres undefined) the INHIBITION was 13.483%.
`CC(C1CCN(Cc2c(Cl)cncc2Cl)CC1)N1CCOCC1` (centres undefined) gave an INHIBITION of 52.5%.
`Cc1ccc(C(=O)N2CCC(Oc3ccc(C)c(C)c3)CC2)c(=O)[nH]1` was tested, and the INHIBITION was 69.65%.
Molecule `Cc1ccc(CN2CCCC3(CCCC(=O)N3C)C2)s1` (centres undefined) has an INHIBITION of 4.98%.
`NC(=O)CN1CCCC(Cc2ccc(N)nn2)C1` (centres undefined) gave an INHIBITION of 8.72%.
Molecule `CC(C)Sc1ncccc1C(=O)NCc1ccc(O)cc1` has an INHIBITION of 60.7%.
`O=C(Nc1cc(-c2ccccc2)on1)N1CC[C@H](O)C1` gave an INHIBITION of -51.7%.
Molecule `Clc1ccc2oc(C3CCN(Cc4cccnc4)CC3)nc2c1` has an INHIBITION of 73.4%.
`O=C(c1ccc2[nH]cnc2c1)N1CCC(COc2ccccn2)CC1` was tested, and the INHIBITION was 32.3%.
Molecule `C1CCC(NC2CCCN(Cc3noc(C4CC4)n3)C2)C1` (centres undefined) has an INHIBITION of 17.3%.
`CN1CCN(c2ncc3c(=O)n(Cc4ccco4)ccc3n2)CC1` was tested, and the INHIBITION was 41.3%.
For `Cc1cccc(S(=O)(=O)N2C[C@@H]3C[C@H](C(=O)NC4CCC4)[C@H](C2)O3)c1`, the INHIBITION was 5.36%.
Molecule `Cc1nn(C)cc1-c1cncn1CCN(C)C1CCCC1` has an INHIBITION of -25.3%.
With `O=C(C1CN(CC2CC2)CC12CCOCC2)N1CCOCC1` (centres undefined) the INHIBITION was -7.24%.
For `Cc1ncc(C(=O)N2CCCN(Cc3ccccc3F)CC2)c(O)n1`, the INHIBITION was 34.9%.
With `CC(c1ccc(F)cc1)N1CCN(Cc2nccn2C)CC1` (centres undefined) the INHIBITION was 11.9%.
With `CC(O)CN1CCN(Cc2cccc(C(=O)N3CCCCC3)c2)CC1` (centres undefined) the INHIBITION was 37.9%.
`Cn1c(NCC(O)c2ccc(F)c(F)c2)c(C#N)c(=O)n(C)c1=O` (centres undefined) showed an INHIBITION of -52.5%.
`COc1cccc(N2CCN(Cc3nccc(OC)c3OC)CC2=O)c1` showed an INHIBITION of 11.2%.
For `CNS(=O)(=O)CC(=O)NC(c1cc(C)sc1C)C(C)C` (centres undefined), the INHIBITION was 16.6%.
`c1ccc(COC[C@H]2CC[C@H]3[C@H](CCN3Cc3cccnc3)O2)nc1` showed an INHIBITION of 29.9%.
With `Cc1cc(C(=O)N2CCC(n3cc(CO)nn3)CC2)ccc1F` the INHIBITION was 39.3%.
For `OC1CCN(C2CCN(Cc3cccc(Cn4cccn4)c3)CC2)CC1`, the INHIBITION was 24.9%.
With `CCCS(=O)(=O)N1CC(=O)N(Cc2ccccc2OC)CC(O)C1` (centres undefined) the INHIBITION was 41.1%.
`CN(C)C(=O)COCc1nnc2n1CCN(Cc1ccoc1)C2` was tested, and the INHIBITION was 45.8%.
Molecule `COc1cccc(CN(C)CC(=O)NC2(C)CCS(=O)(=O)C2)c1` (centres undefined) has an INHIBITION of -27.9%.
Work on `CN1CCN(C2CCCC2)C(CCO)C1` (centres undefined) yielded an INHIBITION of 7.24%.
Work on `CNC(=O)[C@@H]1C[C@@H](NC(=O)c2ccc(OC)o2)CN1Cc1sccc1C` yielded an INHIBITION of 20.8%.
With `COc1ccc(CN(C)C2CSCCSC2)c2cccnc12` the INHIBITION was 57.4%.
Molecule `CN(Cc1cccnc1)C1CC2(CCN(c3ncccn3)CC2)C1` has an INHIBITION of -20.8%.
In the case of `CN(C)Cc1csc(-c2nccn2Cc2ccc(C(=O)O)cc2)c1`, the INHIBITION is reported as 37.4%.
Molecule `CC(C)c1nc2n(n1)CC(Nc1ncnc3c1CCC3)CC2` (centres undefined) has an INHIBITION of 48%.
`CC(Cn1cc(Br)cn1)C(=O)Nc1ccc(C(N)=O)cc1` (centres undefined) gave an INHIBITION of 72.7%.
`CC(C)N1C(=O)CN(CCCO)CC1(C)C` gave an INHIBITION of -23%.

Reference: ChEMBL document CHEMBL4513216, “Probing the Open Global Health Chemical Diversity Library for Multistage-Active Starting Points for Next-Generation Antimalarials” (ACS Infect Dis, 2020)
